Reference: PubChem BioAssay
A number with no mark means an inactive call. Calls of active or inactive are those of the source. No stated cut-off is given here; in the data, active means fold change permeability below about 0.7 or above about 1.3; inactive means in between.

Assay: compounds altering in vitro BBB leakiness – cell-based, FITC-avidin fluorescence, HTS, primary screen (AID 1963498); further: test concentration not given here
Conditions: brain endothelial barrier, actives lie on both sides

SMILES | fold change permeability
O=C(O)c1cc([N+](=O)[O-])ccc1NCCCc1ccccc1 | 1
CN[C@H](CC(=O)O)C(=O)O | 0.8
CCN(CC)CCOC(=O)c1cc(Cl)c(N)cc1OC | 1.1
CCOC(=O)C12CC1/C(=N\O)c1ccccc1O2 (stereo not given) | 1.2
CCOC(=O)COc1ccc2c(c1)C[C@@H](NC[C@H](O)c1cccc(Cl)c1)CC2 | 1.1
COc1cc(N2CCN(C)CC2)ccc1Nc1nccc(-c2cn(C)c3cnccc23)n1 | 1.2
CCCCS(=N)(=O)CC[C@H](N)C(=O)O (stereo not given in full) | 0.9
CCN(C)C(=O)Oc1cccc([C@H](C)N(C)C)c1 | 1
O=C(O)CP(=O)(O)O | 1
NC(=O)c1sc(-c2ccsc2)cc1N | 0.9
O=C(NCCN1CCOCC1)c1ccc(Cl)cc1 | 0.8
CN(C)C/C=C(/c1ccc(Br)cc1)c1cccnc1 | 1.7 (active)
COc1ccccc1N1CCN(CCN(C(=O)C2CCCCC2)c2ccccn2)CC1 | 2 (active)
NNCCc1ccccc1 | 1.1
COCC(=O)O[C@]1(CCN(C)CCCc2nc3ccccc3[nH]2)CCc2cc(F)ccc2[C@@H]1C(C)C | 1.5 (active)
CCOC(=O)Nc1ccc(NCc2ccc(F)cc2)nc1N | 1.6 (active)
CN=C(N)NCCC[C@H](N)C(=O)O | 0.8
N=c1c[n+](N2CCOCC2)[n-]o1 | 0.8
CC/C(=N\NC(=O)c1ccnc(NCCCN2CCOCC2)c1)c1ccc(Cl)cc1O | 0.8
N[C@@H](CC(=O)O)C(=O)O | 1
CC(=O)OCC(CCn1cnc2cnc(N)nc21)COC(C)=O | 0.9
NC(N)=N/N=C/c1c(Cl)cccc1Cl | 1

SMILES | fold change permeability
N=c1ccn2c(n1)O[C@H]1[C@H](O)[C@@H](CO)O[C@H]12 | 1.1
N=C(N)c1ccccc1 | 0.9
C[C@@H](O)[C@H]1C(=O)N2C(C(=O)O)=C(SCCN=CN)C[C@H]12 | 0.8
N#CC(C#N)=C(N)/C(C#N)=C/c1ccc(O)cc1 | 0.7 (active)
CCN(CC)CCCCCCCCOC(=O)c1cc(OC)c(OC)c(OC)c1 | 1.1
COc1cc(/C=C/C(=O)N2CCC=CC2=O)cc(OC)c1OC | 1
N[C@@H](Cc1ccc(O)c(O)c1)C(=O)O | 0.8
CCCn1c(=O)c2[nH]c(C3CCCC3)nc2n(CCC)c1=O | 1.5 (active)
CCCCCCCCCCCCCCCCCCOC[C@H](COP(=O)([O-])OCC[N+](C)(C)C)OC | 1.5 (active)
CC(C)[C@H]1c2ccc(F)cc2CC[C@@]1(CCN(C)CCCc1nc2ccccc2[nH]1)OC(=O)C1CC1 | 1.3 (active)
C=C1C[C@@]23CC[C@H]4[C@@](C)(CCC[C@@]4(C)C(=O)O)[C@@H]2CC[C@]1(O)C3 | 0.9
Nc1nc2c(c(=O)[nH]1)C[C@@H](CCc1ccc(C(=O)N[C@@H](CCC(=O)O)C(=O)O)cc1)CN2 | 0.9
Cc1cccc(-c2[nH]c(Cc3cccc(C(N)=O)c3)nc2-c2ccc3nccnc3c2)n1 | 0.9
O=C(O)c1cc(=O)cc(C(=O)O)[nH]1 | 0.8
Cc1nc(N=Nc2ccc(C(=O)O)cc2)c(COP(=O)(O)O)c(C=O)c1O | 0.7 (active)
COc1ccc(-n2c(SCc3nc(-c4ccc(C)cc4)no3)nnc2-c2ccncc2)cc1 | 0.8
NC[C@@H]1O[C@H](C23CC4CC(CC(C4)C2)C3)Cc2c1ccc(O)c2O | 1.1
OCCN1CCN(CCCN2c3ccccc3Sc3ccc(Cl)cc32)CC1 | 1.2
Cc1cccc(C2CN(C)CCc3c2cc(O)c(O)c3Cl)c1 (stereo not given) | 0.7 (active)
O=S(=O)(c1cccc2c(I)cccc12)N1CCCNCC1 | 0.9
Cc1c(Cl)cccc1Nc1ncccc1C(=O)O | 1.1
CCN1CCCC1CNC(=O)c1cc(S(N)(=O)=O)ccc1OC (stereo not given) | 0.7 (active)

SMILES | fold change permeability
COc1ccc(Oc2c(Cl)cnn(C3c4ccccc4-c4ccccc43)c2=O)cc1 | 1.4 (active)
CC(C)(C)NCC(O)c1cc(O)cc(O)c1 (stereo not given) | 0.8
N[C@@H](Cc1c[nH]c2ccccc12)C(=O)O | 1.3 (active)
Cc1cc(N2C[C@@H](C)N[C@@H](C)C2)ncc1-c1ccc(-c2nc3c(ccn3C)c(=O)[nH]2)cc1 | 1.3 (active)
Fc1ccc([C@@H]2CCNC[C@H]2COc2ccc3c(c2)OCO3)cc1 | 1.2
CN1CCN2c3ccccc3Cc3ccccc3C2C1 (stereo not given) | 1.1
CCCCCCN(CCCCCC)C(=O)Cc1c(-c2ccc(F)cc2)[nH]c2ccccc12 | 1.4 (active)
N#Cc1c2nc3ccccc3nc2n2ccc(NC(=O)c3cccs3)cc12 | 1.2
NCCCCN=C(N)N | 1.3 (active)
O=C1NCN(c2ccccc2)C12CCN(CCCC(c1ccc(F)cc1)c1ccc(F)cc1)CC2 | 1.2
CCOC(=O)C(C)(C)Oc1ccc(Cl)cc1 | 0.9
O=C(NCCO)c1cccc(-c2cc(Nc3ccc(OC(F)(F)F)cc3)ncn2)c1 | 1.4 (active)
NOCC(=O)O | 0.9
O=C1c2cccc3c2[C@H](CCC3)CN1[C@@H]1CN2CCC1CC2 | 1.3 (active)
CN(C)c1nc(N(C)C)nc(N(C)C)n1 | 1.1
O=C1Nc2ccc(Cl)cc2[C@@](C#CC2CC2)(C(F)(F)F)O1 | 1.2
CC(C)NNC(=O)c1ccncc1 | 0.6 (active)
CCCCCCCC/C=C\CCCCCCCC(=O)NCCO | 1.2
COC(=O)C(N)Cc1ccc(Cl)cc1 (stereo not given) | 1.1
NC/C=C\C(=O)O | 1.2
Cc1cc(C(C)(C)C)c(O)c(C)c1CC1=NCCN1 | 0.8
CC1CCc2nc(N)c(C#N)c(-c3cccnc3)c2C1 (stereo not given) | 1

SMILES | fold change permeability
C[C@]12C=CC(=O)C=C1CC[C@@H]1C2=CC[C@]2(C)[C@@H](C(=O)CN3CCN(c4cc(N5CCCC5)nc(N5CCCC5)n4)CC3)CC[C@@H]12 | 1.4 (active)
O=C(NCc1ccc(F)cc1)C1CCN(S(=O)(=O)c2cc(Cl)cc(Cl)c2)CC1 | 1.5 (active)
C=CCN1CCc2c(cc(O)c(O)c2Br)[C@@H](c2ccccc2)C1 | 1
CC(C(=O)O)c1ccc(CC2CCCC2=O)cc1 (stereo not given) | 1.5 (active)
CCN(CC)CCNC(=O)c1cc(S(C)(=O)=O)ccc1OC | 0.9
Cc1ccccc1C(OCCN(C)C)c1ccccc1 (stereo not given) | 1
CCN(C)C(=O)C1(CCOc2ccccc2)CCN(Cc2ccc(O)c(Cl)c2)CC1 | 1
CC(C)(C)c1ccc(C(O)CCCN2CCC(C(O)(c3ccccc3)c3ccccc3)CC2)cc1 (stereo not given) | 1.4 (active)
Cn1cnc2c1c(=O)[nH]c(=O)n2C | 1.3 (active)
O=C(Nc1ccccc1C(=O)NC1CCCCNC1=O)c1cc2ccccc2s1 (stereo not given) | 1.9 (active)
N=C(N)SCCc1cnc[nH]1 | 0.7 (active)
Clc1ccc2c(c1)C(N1CCNCC1)=Nc1ccccc1O2 | 1.2
CC(C)Cc1ccc(C(C)C(=O)O)cc1 (stereo not given) | 2 (active)
Oc1cc(O)cc(/C=C/c2ccc(O)c(O)c2)c1 | 0.7 (active)
N=C(N)c1ccc(OCCCCCOc2ccc(C(=N)N)cc2)cc1 | 1.1
COc1ccc(Br)cc1S(=O)(=O)NC(=O)/C=C/c1ccccc1Cc1ccc2ccccc2c1 | 1.1
O=C(Nc1ccccc1)c1cc([N+](=O)[O-])ccc1Cl | 1.5 (active)
c1ccc([C@H]2CN3CCSC3=N2)cc1 | 1.5 (active)
CC(=O)O[C@H]1Cc2ccccc2N(C(N)=O)c2ccccc21 | 1.8 (active)
CN(C)c1nc(N)c(C(=O)N=C(N)N)nc1Cl | 1
CC1(C)CCC=[N+]1[O-] | 0.9
COc1cc2c(cc1OC)C1CC(=O)C(CC(C)C)CN1CC2 (stereo not given) | 0.7 (active)

SMILES | fold change permeability
O=C(c1ccc(OCCCc2cnc[nH]2)cc1)C1CC1 | 1
N[C@H](C(=O)O)c1cc(O)cc(O)c1 | 1.2
CCCCC1C(=O)N(c2ccccc2)N(c2ccccc2)C1=O | 0.9
CC(N)(Cc1ccc(O)c(O)c1)C(=O)O (stereo not given) | 0.9
CC1(C)OC(=O)C(c2cccc(F)c2)=C1c1ccc(S(C)(=O)=O)cc1 | 0.9
C1CCc2nnnn2CC1 | 1.3 (active)
CN(C)C(=O)/N=N/C(=O)N(C)C | 1
Cc1nc2ccccn2c(=O)c1CCN1CCC(C(=O)c2ccc(F)cc2)CC1 | 1.1
C=CCN1CCc2c(cc(O)c(O)c2Cl)C(c2ccccc2)C1 (stereo not given) | 1
Oc1cc2c(c(Cl)c1O)CCNCC2c1ccccc1 (stereo not given) | 1.6 (active)
O=c1[nH]cnc2[nH]ncc12 | 1
N#C/C(=C\c1ccc(O)c(O)c1)C(=O)c1ccc(O)c(O)c1 | 1.8 (active)
CCC1(C)CC(=O)NC1=O (stereo not given) | 0.7 (active)
CCCNC(C)C(=O)Nc1ccccc1C (stereo not given) | 1
C=C(C)C1CC=C(C(=O)O)CC1 (stereo not given) | 0.9
CCCCOc1cc(CC2CNC(=O)N2)ccc1OC (stereo not given) | 0.8
N[C@@H](CC(=O)N1CCN(C(c2ccc(F)cc2)c2ccc(F)cc2)CC1)C(=O)N1Cc2ccccc2C1 | 1.1
O=C1c2ccccc2-c2n[nH]c3cccc1c23 | 1.5 (active)
CCCN(CC1CC1)c1nc(C)nc(Nc2c(Cl)cc(Cl)cc2Cl)c1Cl | 1.3 (active)
CCCCN(Cc1ccccc1)C(=O)c1ccc(S(=O)(=O)Nc2ccccc2)cc1 | 1.8 (active)
CCN1CCC[C@H]1CNC(=O)c1cc(S(N)(=O)=O)ccc1OC | 0.7 (active)
NCCS(=O)O | 1
